Here are results for 64 compounds from PubChem BioAssay AID588742 (Southern Research Specialized Biocontainment Screening …, 2011).

Out of some 1,800 compounds screened, about 410 (23%) were called active. The list is a sample of the results. Entries with a potency or affinity are not part of this list. Values without a mark were called inactive. How the calls were made is not given here.

The assay in a line: Vero cell cytotoxicity, cytotoxicity control for flavivirus capping enzyme inhibitors (AID 588742). The conditions noted are these: Vero cells viability, cytotoxicity counter-screen; series mostly up to 40 µM; viability: at the top concentration.
In the case of `Cc1ccc(C(=O)Nc2ccccc2C(=O)O)cc1S(=O)(=O)Nc1ccc(Br)cc1`, the “viability” value is 101%.
With `COC(=O)c1ccc(N2NC(=O)/C(=C/c3ccc(-c4ccc(Cl)c(C(=O)O)c4)o3)C2=O)cc1`, the “viability” value was 93.8%.
With `CC1(OC(=O)C2CCCC2)C(=O)C=C2C=C(c3ccsc3)N(CCc3ccccn3)C=C2C1=O` (centres undefined), the “viability” value is 97.4%.
Turning to `CSc1nsc2nc(=O)c(/C=C3\C=Nc4ccccc43)c(N)n12`, the “viability” value was 89.2%.
`CC1=NN(Cc2ccccc2)C(=O)C1C(c1ccc(Cl)cc1)C(C#N)C#N` (centres undefined): the “viability” value is 82.8%.
The same measure for `Cc1ccc(NC(=O)c2cccc(C(=O)Nc3ccc(C)cc3C(=O)O)c2)c(C(=O)O)c1`: 95.8%; for `Cc1ccc(F)c(NC(=O)/C(C#N)=C(\O)c2ccc(C(C)(C)C)cc2)c1`: 94.3%; for `Cn1c(=O)c2[nH]c(-c3ccccc3)c(O)c2n(C)c1=O`: 105%.
The value for `O=C(O)c1ccc2c(c1)C(=O)N(c1ccc(/C=C/C(=O)c3ccccc3)cc1)C2=O` was 110%.
On to `O=C(O)COc1ccc(/C=C/C(=O)c2ccc(C3CCCCC3)cc2)cc1`, for which the “viability” value was 90.6%.
The same measure for `C#CCOc1c(Br)cc(/C=C2/C(=O)ON=C2C)cc1OC`: 92.8%.
Take `CC(C(=O)Nc1ccc(O)cc1C(=O)O)N1C(=O)/C(=C\c2cccs2)SC1=S` (centres undefined): the “viability” value is 95.8%.
As for `O=C1CC2CCCN2C=C1I` (centres undefined), the “viability” value was 94.8%.
Turning to `c1cc2c(cc1CNc1ccc(N3CCOCC3)cc1)OCO2`, the “viability” value is 101%.
In the case of `Cc1ccc(-c2cc(C(=O)O)c3cc(Br)ccc3n2)o1`, the “viability” value is 92.2%.
For `Cc1ccnc(NCc2ccccc2O)c1`, the “viability” value was 101%.
Regarding `Cc1ccc(N2C(=O)C(Cl)=C(N3CCN(C)CC3)C2=O)c(C)c1`, the “viability” value was 102%.
As to `O=C1C(Cl)=C(N2CCCCC2)C(=O)N1c1ccccc1`, the “viability” value is 94.3%.
For the compound `O=C1C(Cl)=C(N2CCCC2)C(=O)N1c1ccccc1F`, the “viability” value was 104%.
Consider `CN1CCN(C2=C(Cl)C(=O)N(c3ccc(Cl)c(Cl)c3)C2=O)CC1`, for which the “viability” value was 106%.
Consider `CCCCNC(=O)c1ccc2nc(-c3ccco3)c(-c3ccco3)nc2c1`, for which the “viability” value is 96%.
For `CC1=NN(c2ccc(C)c(C)c2)C(=O)C1C(c1cccc(O)c1)C1C(=O)N(c2ccc(C)c(C)c2)N=C1C` (centres undefined), the “viability” value was 102%.
For the compound `CCCCC1=CC2=C(c3ccco3)C(=O)C(C)(OC(=O)c3ccc(OC)cc3)C(=O)C2=CN1C(CO)CO` (centres undefined), the “viability” value is 98.4%.
The value for `C=CCOc1ccc(C(c2c(O)nc(SC)[nH]c2=O)c2c(O)nc(SC)[nH]c2=O)cc1` was 107%; that for `CC(=O)N1c2ccc(S(=O)(=O)N(C)CC(=O)Nc3ccccc3C)cc2CC1C` (centres undefined) was 108%; that for `O=C(CN1C(=O)/C(=C2/SC(=S)N(CCS(=O)(=O)O)C2=O)c2ccccc21)Nc1cccc(Br)c1` was 103%.
Regarding `O=C(O)c1ccccc1NS(=O)(=O)c1ccc(NNC(=S)Nc2ccc(OC(F)F)cc2)c([N+](=O)[O-])c1`, the “viability” value is 86.5%.
In the case of `C=CCNc1nc(Nc2ccc([N+](=O)[O-])cc2)nc(OC)n1`, the “viability” value was 94%.
The value for `O=C(Nc1ccc(Cl)cc1C(=O)O)c1ccc2c(c1)C(=O)N(Cc1ccco1)C2=O` was 103%; that for `C#CCOc1ccccc1/C=C1/C(=O)ON=C1C` was 93.1%; that for `COc1ccc(-c2csc(NC(=O)c3ccccc3Br)c2C(=O)O)cc1` was 94.8%.
Regarding `Cc1ccc(/C=N/NC(=O)c2nnn(-c3nonc3N)c2CSc2ccccc2)s1`, the “viability” value is 101%.
`CCC(=O)OC1(C)C(=O)C2=COC(c3ccc(OC)cc3)=CC2=C(Br)C1=O` (centres undefined): the “viability” value is 91.3%.
Consider `CCc1ccc(Nc2ccc(C(=O)O)cc2[N+](=O)[O-])cc1`, for which the “viability” value is 107%.
As for `O=C(Nc1cc(S(=O)(=O)N2CCOCC2)ccc1O)c1ccc2c(c1)S(=O)(=O)c1ccccc1C2=O`, the “viability” value was 95.9%.
The same measure for `O=S(=O)(Nn1c(O)c(C=C2N=c3ccccc3=N2)sc1=S)c1ccccc1`: 90.8%.
Take `O=C1ON=C(c2ccc([N+](=O)[O-])cc2)/C1=C/c1ccccc1O`: the “viability” value was 103%.
With `O=C(NCc1ccccc1)c1sc(=S)n2c1[nH]c(=O)c1ccccc12`, the “viability” value is 98.5%.
On to `Nc1scc2c(C(=O)O)nn(-c3ccccc3)c(=O)c12`, for which the “viability” value was 103%.
Turning to `CCOC(=O)c1sc(N2C(=O)C(O)=C(C(=O)c3ccco3)C2c2ccc([N+](=O)[O-])cc2)nc1C` (centres undefined), the “viability” value is 97.5%.
The value for `Cc1cc(O)c(C(C)C)cc1N=Cc1ccccc1O` was 91.1%; that for `O=C1C(Cl)=C(N2CCN(Cc3ccccc3)CC2)C(=O)N1c1ccccc1` was 96.7%.
`CC(=O)Oc1oc(-c2ccccc2)nc1C=Nc1ccccc1`: the “viability” value is 93%.
In the case of `COc1cc(C(=O)Nc2scc(-c3ccc(Br)cc3)c2C(=O)O)cc(OC)c1OC`, the “viability” value is 92%.
The same measure for `Cc1ccc(SCc2[nH]nc3c2C(c2ccco2)C(C#N)=C(N)O3)cc1` (centres undefined): 97%.
The same measure for `Nc1cccc2c1C(=O)N(C(=O)/C=C/c1cccc(F)c1)C2=O`: 102%; for `Cc1cc(O)c(C(C)C)cc1N=Cc1cc([N+](=O)[O-])ccc1O`: 105%.
For the compound `O=[N+]([O-])c1ccc(O)c(C=Nc2ccc3c(c2)OCO3)c1`, the “viability” value is 83.4%.
Regarding `CC[N+]1(CC)CC2CCC(C)(C1)C2(C)C` (centres undefined), the “viability” value is 103%.
Take `CCCn1c(C)cc(-c2csc(N)n2)c1C`: the “viability” value is 93.8%.
Take `O=[N+]([O-])c1c(Nc2ccccc2O)cc(Cl)c2nonc12`: the “viability” value was 85.5%.
With `O=C(O)c1cc(Nc2cc(Cl)c3nonc3c2[N+](=O)[O-])ccc1O`, the “viability” value is 106%.
With `O=C(O)c1ccc(Nc2cc(Cl)c3nonc3c2[N+](=O)[O-])cc1`, the “viability” value was 96.6%.
The value for `O=[N+]([O-])c1ccc(O)c(Nc2c([N+](=O)[O-])ccc3nonc23)c1` was 90.6%; that for `O=C(O)c1cccc(Nc2cc(Cl)c3nonc3c2[N+](=O)[O-])c1` was 99.5%; that for `Cc1ccc(/C=N/c2sc3c(c2C#N)CCC3)s1` was 99.6%.
`COc1cc(C2C(C#N)=C(N)N(c3cccnc3)C3=C2C(=O)CCC3)ccc1O` (centres undefined): the “viability” value is 101%.
For `CCCCCc1c2c(cc(O)c1C(=O)O)OC(=O)c1cc(C(=O)CCCC)c(OC)cc1O2`, the “viability” value is 103%.
With `COC(=O)Cc1ccc(NC(=S)Nc2ccc(N3CCOCC3)cc2)cc1`, the “viability” value was 103%.
In the case of `COc1cc(/C=C2/C(=O)NN(c3cccc(C)c3)C2=O)ccc1OC(=O)c1ccco1`, the “viability” value was 99.3%.
Turning to `CCC(C)NC(=O)c1ccc(N2CCC3(CC2)OCCO3)c([N+](=O)[O-])c1` (centres undefined), the “viability” value is 95.6%.
As to `CC(C)NC(=O)Cn1cc(S(=O)(=O)N2CCCC2)c(S(=O)(=O)N2CCCC2)c1`, the “viability” value was 96.5%.
As to `CC(=O)Nc1ccc(C2=NNC(=NCC3CCCO3)SC2)cc1` (centres undefined), the “viability” value is 102%.
The same measure for `O=C(O)CN1C(=O)/C(=C\c2cc(Br)ccc2OCc2ccc([N+](=O)[O-])cc2)SC1=S`: 96.9%.
